TDP1 block = inhibitors of human tyrosyl-DNA phosphodiesterase TDP1. AID 485290. Potency, µM (series often up to 130 µM), actives largely listed as inhibitors. 350,000 tested, 0.28% active. Q9NUW8. recombinant TDP1, AlphaScreen DNA substrate cleavage; note: nearly all actives have a fitted effect of over 40% in size
Target sequence (Q9NUW8 whole entry, looked up): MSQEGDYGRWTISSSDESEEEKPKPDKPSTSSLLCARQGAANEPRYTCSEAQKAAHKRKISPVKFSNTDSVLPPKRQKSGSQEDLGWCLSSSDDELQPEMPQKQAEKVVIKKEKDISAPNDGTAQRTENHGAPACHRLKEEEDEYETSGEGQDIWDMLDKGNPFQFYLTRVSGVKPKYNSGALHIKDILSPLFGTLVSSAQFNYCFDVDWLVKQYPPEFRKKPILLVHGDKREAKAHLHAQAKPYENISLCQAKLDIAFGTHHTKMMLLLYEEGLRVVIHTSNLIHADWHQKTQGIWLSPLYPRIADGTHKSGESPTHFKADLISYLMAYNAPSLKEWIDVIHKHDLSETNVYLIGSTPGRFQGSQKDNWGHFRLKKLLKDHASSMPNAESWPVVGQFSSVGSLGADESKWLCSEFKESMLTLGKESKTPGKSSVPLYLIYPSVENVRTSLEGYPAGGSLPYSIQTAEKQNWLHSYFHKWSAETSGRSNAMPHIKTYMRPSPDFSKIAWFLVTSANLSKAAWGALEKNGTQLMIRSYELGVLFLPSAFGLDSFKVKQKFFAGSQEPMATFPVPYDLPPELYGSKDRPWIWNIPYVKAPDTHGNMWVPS
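Compounds were preincubated with Tdp1 (1 nM final) for 15 min at room temperature before substrate (15 nM final) started a 5 min reaction; beads (10 ug/ml final) were then added for 10 min before AlphaScreen detection.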
TDP1 cell CPT = DT40-hTDP1 cell growth loss with CPT. Potency, µM (series often up to 46.2 µM), actives largely listed as inhibitors. AID 686979. chicken DT40 Tdp1-/-;hTDP1 cells + 20 nM CPT, ATP luminescence, 48 h. 420,000 tested, 12% active; note: nearly all actives have a fitted effect of over 55% in size
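Chicken DT40 Tdp1-/- cells stably complemented with human TDP1 were seeded at 400 cells/well in medium containing 20 nM camptothecin, exposed to pin-transferred compounds, and grown at 37 °C for at least 48 hr. Viability was read as ATP luminescence.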
IL1B secr inh = inflammasome signaling inhibition, IL-1 beta readout | THP-1 LPS/ATP IL-1B secretion, AlphaLISA, 16 h; stronger effect = lower value | activity change, % at 57.5 µM | 360,000 tested, 4.7% active | AID 743279; in the data active = activity change below about -50%; inconclusive = mostly about -30% to -49%
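THP-1 cells pretreated 1 hr with compounds (up to 57.5 uM final), then stimulated with LPS (250 ng/mL final) plus ATP (1.25 mM final); secreted IL-1B measured by AlphaLISA after 16 hr, decreased signal indicating inhibition.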
Giardia killer = kills Giardia lamblia. Giardia lamblia trophozoite viability. activity change, % at 7.66 µM, hits read low. 340,000 tested, 0.15% active. AID 540267; in the data active = activity change below about -80%; inconclusive = between about -30% and that limit;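 note: parasites exposed to compound for two days anaerobically before the ATP read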
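Trophozoites 100 cells/well + cpd; 48 hrs, 37 deg C, anaerobic. ATPLite 1-Step added, 15-30 min RT, luminescence read (ATP-based viability).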
TDP1 cell noCPT = qHTS for Inhibitors of human tyrosyl-DNA phosphodiesterase 1 (TDP1): qHTS in cells in absence of CPT. DT40 Tdp1-/- hTDP1 cells, no CPT, ATP luminescence, 48 h. Potency, µM (series often up to 46.2 µM), actives largely listed as inhibitors. 420,000 tested, 15% active; note: nearly all actives have a fitted effect of over 55% in size
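Cells were dispensed at 400 per well, compounds added by pin tool, plates incubated ≥48 hr at 37 °C, then CellTiter-Glo added for 30 min at room temperature before luminescence reading. Line: DT40 Tdp1-/- complemented with hTDP1; camptothecin omitted.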
ELG1 repair inh = ELG1-dependent DNA repair inhibition | 330,000 tested, 2.3% active | Potency, µM (series often up to 46.1 µM), usual class: inhibitors | HEK293T ELG1-luciferase reporter, luminescence, 16 h; DNA damage induced by 5-fluorouridine | AID 504467; note: nearly all actives have a fitted effect of over 55% in size
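DMSO vehicle served as the neutral condition. Each well held 2,000 cells given 5-fluorouridine plus compound; after 16 hr at 37 °C/5% CO2, ONE-Glo was added and luciferase measured 30 min later.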
A number is an active result; 0 = inactive; ? = inconclusive; - = no result given; [ ] = remark or other dose. Hits are enriched below; roughly 19% of the tested compounds scored in any of these assays. Unless noted, calls come from the whole dose curve; as a rule, active = well fitted curve in the direction sought with a large enough effect; inconclusive = small, poorly fitted or top-dose-only effect, or another doubt; inactive = no such curve, though single readings can be large; an effect the other way counts as inactive or inconclusive.

SMILES	TDP1 block	TDP1 cell CPT	IL1B secr inh	Giardia killer	TDP1 cell noCPT	ELG1 repair inh
CC(C)(C)c1ccc(Cn2nnc3c(=O)[nH]c(C4CCCN(C(=O)Cc5cccs5)C4)nc32)cc1 (stereo not given)	0	23µM	0	0	?	0
CC(=O)OCC=C1CCC2C3CCC4=CC(=O)CCC4(C)C3C(O)CC12C (stereo not given)	-	12µM	0	0	12µM	-
CCC(C)Nc1nc2c(c(=O)n(C)c(=O)n2C)n1C (stereo not given)	0	0	0	0	0	0
CC(Sc1nnc(-c2ccccc2)n1C)C(=O)NCc1ccco1 (stereo not given)	-	0	-	-	0	-
CC(C)(C)c1cc(C(=O)N/N=C/c2ccccc2O)n(-c2ccccc2)n1	0	6.5µM	0	0	6.5µM	?
CCNC(=S)/N=C(/Nc1ccc(OC)cc1)Nc1nc(C)cc(C)n1	0	23µM	0	0	21µM	0
C#CCN(C[C@@H]1[C@@H](OC(=O)NCc2ccccc2)[C@@H](OC(=O)NCc2ccccc2)Cn2c(=O)n(CCCCCC)c(=O)n21)S(=O)(=O)c1ccc(C)cc1	-	?	0	-	?	-
Cc1cccc(C)c1Nc1c(-c2ccc(Cl)s2)nc2ncccn12	0	?	-	-	?	-
Cc1ccc2scc(N3CCCCC3)c(=O)c2c1	0	0	-	-	0	-
C/C=C(\C)C(=O)O[C@H](c1cc2ccc(=O)oc2cc1OC)[C@@H](O)C(C)(C)O	0	0	0	0	0	?
CCCNC(=O)[C@H]1N2C(=O)c3c(ccc(OC)c3OC)C2SC1(C)C (stereo not given in full)	-	0	0	0	0	0
C=CCn1c(SCC(=O)c2cc(C)n(C(C)COC)c2C)nc2sc(C)c(C)c2c1=O (stereo not given)	0	?	0	0	18.4µM	?
CC1CCN(C(=O)c2ccc3c(c2)N(Cc2ccccc2)C(=O)c2ccccc2S3(=O)=O)CC1	0	?	-	-	16µM	-
COc1ccccc1CN(C)C(=O)c1cc(C)nc2ccccc12	-	16µM	0	0	16µM	0
CC(CCc1ccccc1)NC(=S)NC(=O)c1ccco1 (stereo not given)	0	0	0	0	0	0
CN(C)C1=NC[C@H](Cc2ccccc2)N1CCC1CCCC1	-	20.6µM	0	0	?	0
Cc1ccc(-c2csc(N3CCN(CCCn4c(C(F)(F)F)nc5ccccc54)CC3)n2)cc1	-	20.6µM	0	0	14.6µM	0
O=S(=O)(NCc1ccccc1)NCc1cccc(C(F)(F)F)c1	0	0	0	0	0	0
Cn1c2ccccc2c(=O)c2ccc(NCc3ccc4c(c3)OCO4)cc21	-	23µM	0	0	15µM	-
COc1cc(C=NN2CCCCC2)cc(OC)c1OC	-	0	0	-	0	-
CNC(=O)COc1ccccc1C(=O)Nc1ccc2c(c1)oc1ccccc12	0	0	-69	0	?	?
CCOc1ccc2nc(N3CCC(C(=O)N4CCN(C(=O)c5ccco5)CC4)CC3)sc2c1	0	?	0	0	23µM	?
COc1cccc(C(=O)N2CCC[C@H]2C(=O)N2CCC[C@H]2C(=O)NCc2ccc(F)cc2F)c1	-	0	0	-	?	-
CN1CCC(=O)N([C@H](CSc2ccc(Br)cc2)Cc2ccccc2)CC1	0	20.6µM	?	0	?	0
O=C(c1ccccc1C(=O)N1CCN(c2ccccc2F)CC1)N1CCN(c2ccccc2F)CC1	0	18µM	0	0	?	?
SMILES	TDP1 block	TDP1 cell CPT	IL1B secr inh	Giardia killer	TDP1 cell noCPT	ELG1 repair inh
COc1ccc(C(CNC(=O)COc2ccccc2)N2CCCCC2)cc1 (stereo not given)	0	0	0	0	0	0
CCOc1ccc(-c2nnc(SCC(=O)NCCc3ccccc3)nc2-c2ccc(OCC)cc2)cc1	0	0	-	-	0	-
CCOC(=O)c1ccc(NC(=O)Cn2cc(C(=O)c3ccc(CC)cc3)c(=O)c3ccc(C)nc32)cc1	0	11.6µM	-	-	5.8µM	-
COc1ccccc1NC(=O)c1cc2c(=O)n(Cc3cccs3)ccc2nc1C	0	?	-	-	23.1µM	-
COc1cc(NC(=O)Nc2nc(C(N)C3CCCCC3)cs2)cc(OC)c1OC (stereo not given)	-	16.4µM	0	-	23.1µM	-
CCOCCc1nn2c(=O)cc(COC(=O)c3ccc(NC(=O)c4cccs4)cc3)nc2s1	0	0	-	-	?	-
CCCN(C(=O)c1cccc(S(=O)(=O)N2CCCc3ccccc32)c1)C1CCS(=O)(=O)C1 (stereo not given)	0	?	0	0	?	0
CCOc1cc(C=C(C(=O)OC)C(=O)OC)ccc1OCc1ccc([N+](=O)[O-])cc1	0	6.5µM	-118	0	12µM	21µM
COc1ccc(S(=O)(=O)CCC(=O)N2CCN(c3ccc(F)cc3)CC2)cc1	0	21µM	0	0	26µM	0
O=C(COc1ccccc1)N(Cc1ccccc1)c1nc(-c2ccccc2)cs1	0	0	0	0	?	0
O=C(NC(=S)NNC(=O)c1cnccn1)c1ccc(F)cc1	0	3.3µM	0	0	5.2µM	5.2µM
CCOc1ccc(CCNC(=O)c2ccc(CS(=O)Cc3ccc(Cl)cc3)o2)cc1 (stereo not given)	0	16.4µM	0	0	?	0
COc1ccc(CN(C(=O)Nc2cccc(Cl)c2)c2ccccn2)cc1OC	0	?	-	-	13µM	-
Cc1ccc(S(=O)(=O)N2CCCCC2)cc1NC(=O)c1cncc(Br)c1	0	?	0	0	?	5.8µM
CN1CCCCCC1C(=O)NCC1Cc2cc(-c3cnccn3)ccc2O1 (stereo not given)	-	0	-	-	?	-
CCN1CCCC1CNCc1cc2ccc(SC)cc2nc1-c1cc(OC)ccc1OC (stereo not given)	-	0[9.04 µM]	-	-	0	-
COc1ccccc1C1CC(=O)Oc2ccc(C(C)(C)C)cc21 (stereo not given)	0	0	0	0	0	0
CCCn1c(=O)c2c(nc3n2CCCN3Cc2ccccc2)n(C)c1=O	-	?	0	0	0	0
CCNC(=S)N(CCc1cccc(C)c1)Cc1cc2cc(OC)c(OC)cc2[nH]c1=O	0	?	-	?	?	8.2µM
O=C(NCc1ccccc1)C1c2ccccc2OCC(=O)N1Cc1ccccc1 (stereo not given)	-	?	0	-	12µM	-
Cc1nn2c(N3CCCC3)c3c(nc2c1-c1ccccc1)CCC3	-	?	0	0	?	?
COc1ccc(-c2sc3ccc(N4CCOCC4)cc3c2C#Cc2ccsc2)cc1	0	18µM	0	0	?	0
CC(C)[C@H](NC(=O)c1ccccc1)C(=O)OCc1nnc(-c2ccccc2)o1	0	?	0	0	23µM	0

Source: PubChem (National Center for Advancing Translational Sciences (NCATS))
